Results filed as inconclusive are left out. The source made the active and inactive calls. Unless noted, the limit is not given here; nearly all actives have AC50 up to about 26 µM.

Among the data in PubChem BioAssay are outcome and AC50 values, retold here.

The first test can be described thus: growth inhibition of DIPG glioma cells, dose response, cell-based, JHH-DIPG-1, MIPE4.0, CellTiter-Glo, qHTS (AID 1347062; cut-off not given, nearly all actives have AC50 up to about 27 µM). Conditions: JHH-DIPG-1 viability, CellTiter-Glo ATP luminescence.
As for `NNCCc1ccccc1`, the result was inactive.
The same measure, in the same setting: with `CC1Cc2ccccc2N1NC(=O)c1ccc(Cl)c(S(N)(=O)=O)c1` (stereo unspecified) the entry was “inactive”.
Still for that read-out and setting: the same measure for `CC(C)Cc1ccc(C(C)C(=O)O)cc1` (stereo unspecified): “inactive”.
On the same count and under the same terms, the same measure for `N[C@@H]1CONC1=O`: “inactive”; for `CCCc1cc(=O)[nH]c(=S)[nH]1`: “inactive”.
Regarding `O=C(O)c1cccnc1`, the molecule was classed as inactive.
Same read-out and setting: the same measure for `CC(C[N+](C)(C)C)OC(N)=O` (stereo unspecified): “inactive”.
In the case of `N[C@@H](Cc1cc(I)c(Oc2cc(I)c(O)c(I)c2)c(I)c1)C(=O)O`, the outcome was inactive.
Regarding `NNC(=O)c1ccncc1`, the result was inactive.

A further test is described as follows: growth inhibition of DIPG glioma cells, dose response, cell-based, SU-DIPG-IV, MIPE4.0, CellTiter-Glo, qHTS (AID 1347063; cut-off not given, nearly all actives have AC50 up to about 30 µM;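 also: compound exposure lasted 48 hours before the viability readout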). Particulars: SU-DIPG-IV viability, CellTiter-Glo ATP luminescence.
Consider `CC(=O)OCC(CCn1cnc2cnc(N)nc21)COC(C)=O`, for which the result was inactive.
As to `S=c1nc[nH]c2nc[nH]c12`, the outcome was inactive.
As for `Oc1c(Cl)cc(Cl)c2cccnc12`, the half-maximal activity concentration (AC50) is 26.4 µM (active).
Consider `OC(Cn1cncn1)(Cn1cncn1)c1ccc(F)cc1F`, for which the molecule was called inactive.
With `NCCc1ccc(O)c(O)c1`, the molecule was called inactive.
Still for that read-out and setting: with `COc1c(N2CCNC(C)C2)c(F)cc2c(=O)c(C(=O)O)cn(C3CC3)c12` (stereo unspecified) the entry was “inactive”; with `O=C(C1CCCCC1)N1CC(=O)N2CCc3ccccc3C2C1` (stereo unspecified), “inactive”.
As for `CCc1cc(C(N)=S)ccn1`, the call was inactive.
Turning to `CCCCNc1cc(C(=O)O)cc(S(N)(=O)=O)c1Oc1ccccc1`, the result was inactive.
Consider `O=c1[nH]cnc2[nH]ncc12`, for which the call was inactive.
With `O=C1c2c(O)ccc(O)c2C(=O)c2c(NCCNCCO)ccc(NCCNCCO)c21`, the AC50 is 6.62 µM (active).
In the case of `O=C(O)c1cc(=O)c2c(OCC(O)COc3cccc4oc(C(=O)O)cc(=O)c34)cccc2o1`, the molecule was called inactive.
Same read-out and setting: with `CCCc1nc2c(C)cc(-c3nc4ccccc4n3C)cc2n1Cc1ccc(-c2ccccc2C(=O)O)cc1` the entry was “inactive”.
Still for that read-out and setting: the same measure for `CC(=O)CC(c1ccccc1)c1c(O)c2ccccc2oc1=O` (stereo unspecified): “inactive”; for `NS(=O)(=O)c1cc2c(cc1Cl)NCNS2(=O)=O`: “inactive”.
The same measure, in the same setting: the same measure for `CS(=O)(=O)OCCCCOS(C)(=O)=O`: “inactive”.
As to `NNCCc1ccccc1`, the AC50 was 13.2 µM (active).
`CC1Cc2ccccc2N1NC(=O)c1ccc(Cl)c(S(N)(=O)=O)c1` (stereo unspecified): the molecule was called inactive.
The same measure, in the same setting: the same measure for `CC(C)Cc1ccc(C(C)C(=O)O)cc1` (stereo unspecified): “inactive”.
On the same count and under the same terms, with `N[C@@H]1CONC1=O` the entry was “inactive”.
The same measure, in the same setting: the same measure for `CCCc1cc(=O)[nH]c(=S)[nH]1`: “inactive”; for `NNC(=O)c1ccncc1`: “inactive”.

A short description of a further test: growth inhibition of DIPG glioma cells, dose response, cell-based, SU-DIPG-XIII, MIPE5.0, CellTiter-Glo, qHTS (AID 1347064; cut-off not given, nearly all actives have AC50 up to about 23 µM;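 as to AC50: cells exposed to compound for 48 hours before the viability read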). Conditions: SU-DIPG-XIII viability, CellTiter-Glo ATP luminescence.
For `Oc1c(Cl)cc(Cl)c2cccnc12`, the AC50 is 11.8 µM (active).
Take `OC(Cn1cncn1)(Cn1cncn1)c1ccc(F)cc1F`: the molecule was classed as inactive.
`CC1COc2c(N3CCN(C)CC3)c(F)cc3c(=O)c(C(=O)O)cn1c23` (stereo unspecified): the molecule was called inactive.
Consider `O=C(C1CCCCC1)N1CC(=O)N2CCc3ccccc3C2C1` (stereo unspecified), for which the molecule was classed as inactive.
Regarding `CCCCNc1cc(C(=O)O)cc(S(N)(=O)=O)c1Oc1ccccc1`, the molecule was classed as inactive.
The same measure, in the same setting: with `O=c1[nH]cnc2[nH]ncc12` the entry was “inactive”.
As for `O=C1c2c(O)ccc(O)c2C(=O)c2c(NCCNCCO)ccc(NCCNCCO)c21`, the AC50 is 10.5 µM (active).
Consider `O=C(O)c1cc(=O)c2c(OCC(O)COc3cccc4oc(C(=O)O)cc(=O)c34)cccc2o1`, for which the result was inactive.
On the same count and under the same terms, with `CC(C)C(=O)Nc1ccc([N+](=O)[O-])c(C(F)(F)F)c1` the entry was “inactive”; with `CC(COc1ccccc1)N(CCCl)Cc1ccccc1` (stereo unspecified), “inactive”.
As for `CCCc1nc2c(C)cc(-c3nc4ccccc4n3C)cc2n1Cc1ccc(-c2ccccc2C(=O)O)cc1`, the molecule was classed as inactive.
Still for that read-out and setting: with `NS(=O)(=O)c1cc2c(cc1Cl)NCNS2(=O)=O` the entry was “inactive”.
Same read-out and setting: the same measure for `NNCCc1ccccc1`: “inactive”.
Regarding `CC(C)Cc1ccc(C(C)C(=O)O)cc1` (stereo unspecified), the molecule was called inactive.
`N[C@@H]1CONC1=O`: the molecule was classed as inactive.
`CCCc1cc(=O)[nH]c(=S)[nH]1`: the molecule was classed as inactive.
As for `N[C@@H](Cc1cc(I)c(Oc2cc(I)c(O)c(I)c2)c(I)c1)C(=O)O`, the call was inactive.

Another test is described as follows: viability loss in pontine glioma line – cell-based, SU-DIPG-XXV, MIPE5.0, CellTiter-Glo, qHTS, dose response (AID 1347065).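 Also: cells exposed to compound for 48 hours before ATP readout.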 Particulars: CellTiter-Glo ATP luminescence.
`CC12CC3CC(C)(C1)CC(N)(C3)C2`: the outcome was inactive.
The same measure, in the same setting: the same measure for `CC(=O)OCC(CCn1cnc2cnc(N)nc21)COC(C)=O`: “inactive”.
With `S=c1nc[nH]c2nc[nH]c12`, the AC50 was 5.25 µM (active).
As for `Oc1c(Cl)cc(Cl)c2cccnc12`, the AC50 was 26.3 µM (active).
Turning to `OC(Cn1cncn1)(Cn1cncn1)c1ccc(F)cc1F`, the call was inactive.
Regarding `COc1c(N2CCNC(C)C2)c(F)cc2c(=O)c(C(=O)O)cn(C3CC3)c12` (stereo unspecified), the molecule was called inactive.
The same measure, in the same setting: with `CC1COc2c(N3CCN(C)CC3)c(F)cc3c(=O)c(C(=O)O)cn1c23` (stereo unspecified) the entry was “inactive”.
As to `O=C(C1CCCCC1)N1CC(=O)N2CCc3ccccc3C2C1` (stereo unspecified), the molecule was classed as inactive.
The same measure, in the same setting: the same measure for `CCc1cc(C(N)=S)ccn1`: “inactive”.
Take `CCCCNc1cc(C(=O)O)cc(S(N)(=O)=O)c1Oc1ccccc1`: the outcome was inactive.
`O=C1c2c(O)ccc(O)c2C(=O)c2c(NCCNCCO)ccc(NCCNCCO)c21`: the AC50 is 11.8 µM (active).
For the molecule `CC(COc1ccccc1)N(CCCl)Cc1ccccc1` (stereo unspecified), the call was inactive.
On the same count and under the same terms, with `CCCc1nc2c(C)cc(-c3nc4ccccc4n3C)cc2n1Cc1ccc(-c2ccccc2C(=O)O)cc1` the entry was “inactive”; with `CC(=O)CC(c1ccccc1)c1c(O)c2ccccc2oc1=O` (stereo unspecified), “inactive”.
On the same count and under the same terms, with `NS(=O)(=O)c1cc2c(cc1Cl)NCNS2(=O)=O` the entry was “inactive”; with `CS(=O)(=O)OCCCCOS(C)(=O)=O`, “inactive”; with `NNCCc1ccccc1`, “inactive”.
On to `CC(C)Cc1ccc(C(C)C(=O)O)cc1` (stereo unspecified), for which the outcome was inactive.
Same read-out and setting: with `N[C@@H]1CONC1=O` the entry was “inactive”; with `CCCc1cc(=O)[nH]c(=S)[nH]1`, “inactive”; with `O=C(O)c1cccnc1`, “inactive”.
Same read-out and setting: the same measure for `N[C@@H](Cc1cc(I)c(Oc2cc(I)c(O)c(I)c2)c(I)c1)C(=O)O`: “inactive”; for `NNC(=O)c1ccncc1`: “inactive”.
